Screening results from PubChem BioAssay.
An excerpt weighted towards active compounds, which were near 12% of everything screened.
G9a block = inhibitors of human histone lysine methyltransferase G9a. Q96KQ7. G9a H3K9 monomethylation, AlphaScreen, 2 h. Potency, µM (series often up to 102 µM), without a hit: at the highest dose activity, negative = inhibition, usual class: inhibitors. 350,000 tested, 8.8% active. AID 504332; also: % is scaled to controls: 0 for no effect and ±100 for the full control effect; nearly all actives have a fitted effect of over 75% in size
Target sequence (Q96KQ7 913-1193 limits assumed): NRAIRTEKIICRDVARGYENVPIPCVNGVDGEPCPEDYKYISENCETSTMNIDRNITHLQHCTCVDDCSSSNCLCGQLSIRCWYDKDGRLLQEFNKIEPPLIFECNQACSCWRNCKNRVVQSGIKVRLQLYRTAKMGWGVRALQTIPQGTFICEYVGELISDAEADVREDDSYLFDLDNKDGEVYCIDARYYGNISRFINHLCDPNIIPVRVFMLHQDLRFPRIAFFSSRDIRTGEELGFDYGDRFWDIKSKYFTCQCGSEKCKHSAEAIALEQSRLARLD
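AlphaScreen read-out: biotin-H3K9 peptide (500 nM) methylation by 20 nM enzyme with 20 uM SAM, 2 h at room temperature after 15 min compound preincubation; anti-monomethyl H3K9 antibody plus donor/acceptor beads, 10 min dark.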
Sfp inh = inhibitors of Bacillus subtilis Sfp phosphopantetheinyl transferase | Q9F4F7 | Biochemical Sfp PPTase activity, qHTS | Potency, µM, for inactives: largest response in the series, negative = inhibition, usual class: inhibitors | 310,000 tested, 3.5% active | AID 1490;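 also: the enzyme is Sfp with the accession as filed and its product quenches rhodamine fluorescence; 0% = enzyme reaction without inhibitor and -100% = no enzyme wells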
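Sfp 15 nM + cpd, 15 min RT; start w/ rhodamine-CoA 5 uM, BHQ-2-YbbR 12.5 uM (final); 50 mM Hepes pH 7.6, 10 mM MgCl2, 0.01% NP-40, 0.01% BSA; read 525/598 nm at 0 and 30 min.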
JMJD2A Tudor inh = inhibitors of human JMJD2A Tudor domain; 390,000 tested, 4.4% active; Potency, µM (titrated, usually from 114 µM), for inactives: at the top dose activity change, negative = inhibition, actives largely listed as inhibitors; AlphaScreen JMJD2A-Tudor / H3K4me3 peptide binding; AID 504339; also: % is scaled to controls: 0 for no effect and ±100 for the full control effect; nearly all actives have a fitted effect of over 50% in size
HP1b binding inh = inhibitors of HP1-beta chromodomain binding to methylated histone tails | P83916 | AlphaScreen HP1-beta / biotin-H3K9me3 peptide binding | Potency, µM (doses to about 114 µM), inactives show at the highest dose activity change, negative = inhibition, usual class: inhibitors | 390,000 tested, 0.56% active | AID 540317; also: nearly all actives have a fitted effect of over 70% in size
Target sequence (P83916 whole entry, looked up): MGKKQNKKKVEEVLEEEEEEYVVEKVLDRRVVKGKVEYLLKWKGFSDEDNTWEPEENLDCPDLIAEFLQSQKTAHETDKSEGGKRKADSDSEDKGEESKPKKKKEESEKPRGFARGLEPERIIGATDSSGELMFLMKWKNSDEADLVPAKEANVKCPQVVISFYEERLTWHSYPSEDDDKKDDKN
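AlphaScreen: HP1-beta (50 nM) preformed 30 min with biotin-H3(1-18)K9me3 peptide (50 nM) in PBS pH 7.4, 0.01% Tween-20. Compound added for 30 min at RT, then streptavidin donor/nickel chelate acceptor beads (10 ug/mL) for 30 min.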
L3MBTL1 inh = L3MBTL1 (human) inhibition; 230,000 tested, 0.66% active; Q9Y468; Potency, µM (highest dose often 57.1 µM), inactives show top-dose activity, negative = inhibition, actives largely listed as inhibitors; AlphaScreen L3MBTL1–H3K9me1 peptide binding; also: % is scaled to controls: 0 for no effect and ±100 for the full control effect; nearly all actives have a fitted effect of over 60% in size
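AlphaScreen proximity signal between nickel-chelate acceptor and streptavidin donor beads (final 10 ug/mL) reports binding of 50 nM L3MBTL1 to 75 nM biotin-H3 K9me1 peptide; complex incubated with compounds 30 min at room temperature; cefsulodin titration as control.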
BAZ2B inh = blocks human BAZ2B. 360,000 tested, 4.4% active. Q9UIF8. Potency, µM (titrated, usually from 114 µM), without a hit: top-dose activity change, negative = inhibition, actives largely listed as inhibitors. AlphaScreen BAZ2B-H3K14Ac peptide displacement. AID 504333; also: % is scaled to controls: 0 for no effect and ±100 for the full control effect; nearly all actives have a fitted effect of over 60% in size
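Protein-peptide AlphaScreen: BAZ2B 50 nM, b-H3K14Ac 50 nM, 1x PBS pH 7.4 + 0.01% Tween-20. Preincubation 30 min RT; cpd 30 min RT (top 110 uM); beads 20 min RT, light-protected.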
Starred values were filed as active, the others as inactive; u = inconclusive; x = no result shown; ! = not confirmed by another sample; [ ] = dose if it differs, or a comment. Calls follow the shape of the dose curve; as a rule, active = well fitted curve in the direction sought with a large enough effect; inconclusive = small, poorly fitted or top-dose-only effect, or another doubt; inactive = no such curve, though single readings can be large; an effect the other way counts as inactive or inconclusive. Potency is read from the fitted curve at half-maximal effect.

SMILES | G9a block | Sfp inh | JMJD2A Tudor inh | HP1b binding inh | L3MBTL1 inh | BAZ2B inh
Nc1nc(-c2ccco2)c(-c2ccco2)s1 | u | 16µM* | u | u | u | 45µM*
CCCCOc1cccc(C(=O)Nc2cc3nn(-c4ccc(F)cc4)nc3cc2C)c1 | 5%[59 µM] | x | -5% | 7% | x | -15%
Cc1cc(C)c(C#N)c(SCc2ccccc2[N+](=O)[O-])n1 | 10µM* | -6% | -13% | 27% | -13% | -33%
CCc1ccc(-c2cc(C)no2)cc1S(=O)(=O)NCc1ccco1 | 71µM*! | -1% | -26% | 14% | x | u
O=C(NCc1ccccn1)c1ccc(-c2ccccc2)cc1 | 1% | -1% | 10% | 46% | 2% | 0%
CCN(c1ccccc1)S(=O)(=O)c1ccc(OC)c(NC(=O)CCc2nc3ccccc3c(=O)[nH]2)c1 | 45µM* | x | -15% | 11% | -4% | -1%
Cc1ccccc1-c1nc(S(=O)(=O)c2ccccc2)c(NCCCN2CCOCC2)o1 | x | x | -23% | 24% | -10% | x
CCCCCn1c(SCCN2CCOCC2)nc2c1c(=O)[nH]c(=O)n2C | 25µM* | 50µM* | -20% | -20% | 5% | 1%
c1ccc(OCCCCN2CCCCC2)cc1 | 7%[59 µM] | 19% | -11% | 15% | 0% | 3%
O=C(Nc1cccc(-n2cccn2)c1)C1CCCN(Cc2cc3ccccc3[nH]2)C1 (stereo not drawn) | 12%[12.7 µM] | 0% | u | -5% | x | 71µM*
CC1C(=NO)C(C)C(c2ccc(N(C)C)cc2)NC1c1ccc(N(C)C)cc1 (stereo not drawn) | -5%[0.0925 µM] | -29% | -8% | 29% | 25µM* | 40µM*
Nc1c(C(=O)NCc2cccnc2)sc(=S)n1-c1ccccc1 | u | 13µM* | u | -43% | -7% | -11%
Cn1cc([N+](=O)[O-])c(C(=O)n2cccn2)n1 | 16% | 16% | -1% | 28% | -5% | 8%
CC(C)NCCCCOc1ccc(Br)cc1Cl | x | u | 32µM* | -20% | 51% | -2%
CC(=O)N1CCc2cc(S(=O)(=O)C(C)CC(=O)NCc3ccc(C)o3)ccc21 (stereo not drawn) | u | -24% | -23% | 33% | x | -30%[57.1 µM]
COCCN(C(=O)CSc1nnc(-c2ccccc2F)n1N)c1c(N)n(Cc2ccccc2)c(=O)[nH]c1=O | x | 4% | -3% | 18% | x | 1%
COc1ccccc1NC(=O)CC12CC3CC(CC(Br)(C3)C1)C2 | 43% | -4% | 4% | 48% | x | 5%
Cc1cc(NC(=O)CS(=O)(=O)c2ccc(F)cc2)no1 | u | x | -14% | 27% | -11% | 1%
COc1ccc(NC(=O)c2sc(=S)[nH]c2N)cc1 | u | 56µM* | 35µM* | -27% | -3% | u
COc1ccc(-c2[nH]ncc2/C=N\NS(=O)(=O)c2ccccc2)cc1OC | 50µM* | -4% | -9% | 23% | x | -8%
Cc1sc2nc(SCC(=O)Nc3cccc(S(N)(=O)=O)c3)[nH]c(=O)c2c1C | x | x | 89µM* | u | -2% | x
N#C/C(=C\c1ccc(O)c(O)c1)C(=O)OCCc1cccs1 | x | 1% | x | x | x | x
O=C1C=C(c2ccc3[nH]ccc3c2)C[C@@H](c2ccc(Cl)cc2)C1 | -8%[0.501 µM] | x | -32% | 43% | 0% | -29%
CCN(C(=O)CSc1nc(-c2ccc(C(C)C)cc2)no1)c1cccc(C)c1 | 54%[59 µM] | x | 48% | 107% | x | 39%
CC1CC1c1ccc(/C=C(\C#N)C(=O)Nc2cc(Cl)ccc2Cl)o1 (stereo not drawn) | u | -5% | -12% | 19% | -12% | 0%
SMILES | G9a block | Sfp inh | JMJD2A Tudor inh | HP1b binding inh | L3MBTL1 inh | BAZ2B inh
CCCCCCC(=O)Nc1cc2nc3c(nc2cc1C)c(=O)n(C)c(=O)n3C | 29%[59 µM] | x | -2% | 67% | x | -1%
CCn1c(=O)cc(SCC(=O)NCCc2ccc(Cl)cc2)c2ccccc21 | 2%[59 µM] | x | -22% | 12% | x | -34%
CCOC(=O)c1ccc(NC(=O)CN2Cc3ccccc3C2=O)cc1 | 3%[59 µM] | x | 4% | 26% | x | -2%
COC(=O)c1[nH]c2cc(OC)ccc2c1N | 3.5µM* | 25µM* | u | -6% | -2% | -28%
CCOC(=O)c1cc2c(=O)n3ccccc3nc2n(Cc2ccco2)c1=NC(=O)c1ccc(C)c(C)c1 | -3%[59 µM] | x | 6% | 25% | x | 3%
CNC(=S)Nc1ccc(N2CCN(c3ccc(C(F)(F)F)cn3)CC2)nc1 | x | -1% | -17% | 38% | -5% | u
COc1ccc(C(=O)O)cc1COc1ccc(NC(C)=O)cc1 | x | x | -2% | x | x | x
COc1ccc(CC(=O)Oc2ccc(C)cc2Br)cc1OC | -23% | -1% | 22% | u | x | 50µM*
Fc1ccc(/C=N/NC(=S)Nc2ccc(Cl)cc2Cl)cc1 | 37%[59 µM] | 2% | 5% | 42% | x | -5%
COc1ccc(S(=O)(=O)/N=C2/NC(=O)/C(=C\c3ccco3)S2)cc1 | 8.9µM* | -21% | -25% | 6% | u | u
CC(/C=C1\SC(=S)N(NS(=O)(=O)c2ccccc2)C1=O)=C\c1ccccc1 | 16µM* | 2% | u | -20% | -6% | 45µM*
CCN(CC)c1ccc(N=C2C=CC(=O)C=C2NC(C)=O)cc1 | x | x | 10µM* | 25µM* | x | x
CN(C)c1ccc(C2SCCN2C(=O)c2ccc([N+](=O)[O-])cc2)cc1 (stereo not drawn) | u | 1% | u | u | -18% | 45µM*
CCc1ccc(CN(Cc2ccco2)c2cnc(S(C)(=O)=O)nc2C(=O)Nc2ccc(C)c(Cl)c2)cc1 | -2%[59 µM] | x | -30% | 32% | x | 11%
COc1cc(C(CCN2CCCCC2)c2c(OC)cc(OC)c3c(C)cc(=O)oc23)cc(OC)c1OC (stereo not drawn) | 26%[59 µM] | 17% | -20% | 14% | x | -13%
COc1ccccc1-c1nc(S(=O)(=O)c2ccc(Cl)cc2)c(N2CCCCCC2)o1 | u | x | -27% | -9% | x | -24%
NS(=O)(=O)c1ccc(CNC(=S)Nc2ccc(Cl)c(Cl)c2)cc1 | 45µM* | u | -17% | -1% | x | -12%
